# The supplement of paper PMC9950053
# Where a name gives a salt, the structure may show the parent alone.
# System: Danio rerio larvae (5 dpf)
# Test: excitability (activity period 17 minus period 16, 1-s interval sound) minus DMSO control (percentage points); higher = more acoustic excitability than DMSO larvae
# Details: 10 µM; exposure time: 3 h pre-incubation + 3 h imaging
# Procedure: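 Wild-type 5 dpf zebrafish larvae (n=48 per drug, 96-well plates, 28.5 °C) were exposed to Tocris FDA-approved library compounds at 10 µM (0.1% DMSO) for 3 h before and 3 h during imaging. Images were taken every 6 s during visual and acoustic stimuli, and larvae were tracked with Z-LaP Tracker. Each measure is the treated-group mean minus the DMSO control mean (n=844), in percentage points. This mapping covers compounds with 5-character plate codes.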
row,SMILES,excitability
1,COc1ccc(C(CN(C)C)C2(O)CCCCC2)cc1 (stereo unspecified) [Venlafaxine hydrochloride],8.91
